TMEM16A inh: blocks the mouse calcium-activated chloride channel TMEM16A. HEK293 TMEM16A/YFP iodide influx fluorescence, ionomycin. normalized B-score (activity score, 25-100; higher = stronger inhibition) at 10 µM. hit rate 1.2% among 310,000. AID 588511;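 active means ratio plate-corrected score three or more library SD toward inhibition, starting fluorescence score within five deviations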;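 further: score derived from kinetic fluorescence span divided by baseline fluorescence per well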
Target sequence (Q8BHY3 whole entry, looked up): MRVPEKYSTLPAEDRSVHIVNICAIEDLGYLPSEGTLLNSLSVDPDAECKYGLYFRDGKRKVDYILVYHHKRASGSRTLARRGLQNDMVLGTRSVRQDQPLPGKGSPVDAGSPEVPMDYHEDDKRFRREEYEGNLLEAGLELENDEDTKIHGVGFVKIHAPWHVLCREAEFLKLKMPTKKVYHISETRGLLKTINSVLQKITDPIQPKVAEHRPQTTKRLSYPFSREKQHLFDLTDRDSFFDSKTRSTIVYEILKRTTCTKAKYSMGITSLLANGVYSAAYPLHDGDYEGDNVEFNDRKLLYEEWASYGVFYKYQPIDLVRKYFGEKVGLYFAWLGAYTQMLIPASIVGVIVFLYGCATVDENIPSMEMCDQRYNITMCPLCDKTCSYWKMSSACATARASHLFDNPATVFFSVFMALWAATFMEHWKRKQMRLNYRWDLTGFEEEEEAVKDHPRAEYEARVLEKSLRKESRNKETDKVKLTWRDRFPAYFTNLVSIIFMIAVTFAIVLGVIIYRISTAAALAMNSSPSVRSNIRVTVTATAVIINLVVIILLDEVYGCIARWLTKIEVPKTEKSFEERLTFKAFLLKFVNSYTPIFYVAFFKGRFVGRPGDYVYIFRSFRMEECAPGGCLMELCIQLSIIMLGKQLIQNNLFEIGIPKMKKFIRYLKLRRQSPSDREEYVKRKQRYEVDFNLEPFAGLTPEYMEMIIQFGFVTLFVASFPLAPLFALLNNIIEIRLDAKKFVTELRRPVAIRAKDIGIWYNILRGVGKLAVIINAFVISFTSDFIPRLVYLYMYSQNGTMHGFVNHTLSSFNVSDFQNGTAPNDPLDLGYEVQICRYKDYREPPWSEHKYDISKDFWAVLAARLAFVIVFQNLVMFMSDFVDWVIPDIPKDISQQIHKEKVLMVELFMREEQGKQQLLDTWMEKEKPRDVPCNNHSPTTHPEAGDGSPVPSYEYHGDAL
KCNK9 inh: blocks the human KCNK9 two-pore domain potassium channel. Q9NPC2. HEK293 KCNK9, FluxOR thallium flux fluorescence; stronger effect = lower value. B-score at 10 µM. hit rate 1.2% among 310,000. AID 488922;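 active means ratio B-score over 3 SD below the library mean, with starting fluorescence within 5 SD of its mean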;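 further: negative B-score means less thallium flux so channel inhibition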
KCNK3 block: human KCNK3 channel inhibition, primary screen; O14649; CHO-KCNK3 thallium flux, FluxOR fluorescence; stronger effect = lower value; B-score at 10 µM; hit rate 0.84% among 340,000; AID 602410;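 active means B-score under library mean minus 4 SD, starting fluorescence ratio at most library mean plus 5 SD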;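 further: more negative B-score means stronger inhibition of thallium flux through KCNK3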
ANO1 activ: activators or potentiators of mouse TMEM16A chloride channel; Q8BHY3; hit rate 0.3% among 340,000; AID 623877; B-score at 10 µM; HEK293 TMEM16A/YFP-H148Q/I152L, iodide quench fluorescence; stronger effect = lower value;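 active means fluorescence-ratio B-score plate-corrected deviation score at least 3 library SD below zero, with starting fluorescence score within 5 deviations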;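 further: channel opened by trigger with iodide after compound preincubation; score built on the fluorescence ratio of max minus min over baseline; more negative score means more quench and so TMEM16A activation or potentiation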
Kir21 inh: inhibitors of mouse Kir2.1 inward-rectifier potassium channel | AID 1672 | HEK293-Kir2.1, FluxOR thallium flux fluorescence; stronger effect = lower value | B-score at 10 µM | hit rate 0.85% among 310,000;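 active means fluorescence ratio B-score at or below minus 3 SD of library scores, with starting-brightness B-score within 2 SD, cut at about -4.2 in these data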;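 further: channel flux triggered by added potassium and thallium sulfate stimulus; B-score of peak minus minimum fluorescence over baseline after thallium stimulus; more negative B-score means stronger Kir2.1 block with less thallium influx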
Numbers stand for hits; n = inactive; x = not tested or not shown. The list is not random: actives were taken first. Their share in the collection is about 3.5%.

SMILES	TMEM16A inh	KCNK9 inh	KCNK3 block	ANO1 activ	Kir21 inh
O=[N+]([O-])c1cc(/C=N/O)ccc1Oc1ccccc1Cl	n	n	n	n	n
CC(C)(C)c1ccc(C(=O)C2CCCN(C(=O)CCn3cncn3)C2)cc1 (configuration not stated)	n	n	n	n	n
O=C(Nc1ccccc1)C1CC(=O)N(C2CCCCC2)C1 (configuration not stated)	n	n	n	-7.7	n
CC(C)Cn1nc(NC(=O)c2cccs2)c2cc3ccccc3nc21	n	-7	n	n	n
Cc1c(NS(=O)(=O)c2cccc(C(=O)OCC(=O)c3ccc(Cl)cc3)c2)c(=O)n(-c2ccccc2)n1C	x	x	n	n	x
COc1cccc(NC(=O)c2ccccc2-c2ccccc2)c1	n	n	n	n	-4.22
CC(Nc1cc(N2CCNCC2)ccc1[N+](=O)[O-])c1ccccc1 (configuration not stated)	n	n	n	n	-7.5
O=C(NCCC1=CCCCC1)c1ccc(Cl)c(S(=O)(=O)N2CCOCC2)c1	n	n	n	n	n
COc1cccc2sc(Nc3nc(-c4cc5ccccc5oc4=O)cs3)nc12	n	-7.3	n	n	n
O=C(OC1CCN(c2ncc(C(F)(F)F)cc2Cl)CC1)c1ccccc1	n	n	n	n	n
O=C(Nc1ccccc1N1CCN(C(=O)c2ccccc2)CC1)c1cc2ccccc2o1	n	x	-9.7	x	x
O=C(CNC(=O)c1ccccc1F)N/N=C/c1cc(Br)ccc1OCc1ccccc1	n	-6.6	n	n	n
CC(=O)N1CCc2cc(S(=O)(=O)NC(CC(C)C)C(=O)N3CCn4c3nc3ccccc34)ccc21 (configuration not stated)	n	n	n	n	n
O=C(COC(=O)C1CC2C=CC1C2)Nc1cccc(S(=O)(=O)N2CCCCC2)c1 (configuration not stated)	n	n	n	n	n
CCOc1ccc(C(C)NC(=O)CCC(=O)O)cc1 (configuration not stated)	n	n	n	n	n
O=c1oc2cc(Oc3ccc(C(F)(F)F)cc3[N+](=O)[O-])ccc2c2c1CCC2	n	n	n	n	n
CCC1C(=O)CC(c2ccccc2)NC1c1ccccc1 (configuration not stated)	n	-6.6	n	n	n
c1ccc(-c2ccccc2OCCCCn2ccnc2)cc1	n	n	n	n	-4.8
COc1ccc(-c2cc(C(=O)N3CCc4ccccc4C3)no2)cc1OC	n	n	n	-6.36	n
COc1cc(/C=C/C(=O)c2ccc(C)c([N+](=O)[O-])c2)cc(OC)c1O	n	n	n	n	n
COc1ccc(C[C@H]2CN3C(=NC[C@H]3Cc3ccccc3)N2CCNC(=O)c2ccc(C)c(Br)c2)cc1	n	n	n	n	-7.3
CCN1C(=O)/C(=C2\SC(=S)N(NC(=O)c3ccccc3O)C2=O)c2ccccc21	100	n	n	n	n
CC1(C)CC(NC(=O)C23CCC(C)(/C(=N/O)C2)C3(C)C)CC(C)(C)N1 (configuration not stated)	n	n	n	n	n
Nc1nc(NCc2ccco2)nc(N2CCN(Cc3ccccc3)CC2)c1[N+](=O)[O-]	n	n	n	n	n
CCOP(=O)(OCC)c1nc(-c2ccc(F)cc2)oc1NCc1ccccc1	n	-6.6	n	n	n
SMILES	TMEM16A inh	KCNK9 inh	KCNK3 block	ANO1 activ	Kir21 inh
CCC(C)(C)n1nnnc1C(c1cccs1)N1CCCCC1 (configuration not stated)	n	n	n	n	n
CC(O)CNCCCOc1ccc(Cl)cc1C(C)(C)C (configuration not stated)	n	n	n	n	-6.2
O=C(NC1CCCCC1)c1cc(N2C(=O)CCC2=O)ccc1Cl	n	n	n	n	n
Cn1c(-c2ccccc2)cnc1NCc1ccccc1	n	n	n	n	n
CC(OC(=O)CCc1cc(C(C)(C)C)c(O)c(C(C)(C)C)c1)C(=O)NC1CC1 (configuration not stated)	n	n	n	n	-4.3
CCOC(=O)c1sc(N=NC2=C(O)CC(C)(C)CC2=O)c(C(=O)OCC)c1C	n	n	n	n	n
CC(=O)Nc1ccc(NC(=O)C2CCCN(c3nnc(-n4cccc4)s3)C2)cc1 (configuration not stated)	n	n	n	n	-4.6
CCOCCCN1CC(=O)N2[C@@H](Cc3c([nH]c4ccccc34)C2(C)C)C1=O	n	n	n	n	n
CCc1ccc(OCCn2cccn2)cc1	n	n	n	n	n
COc1cc(CCCN2C(=S)NC[C@@H]2CC2CCCCC2)cc(OC)c1OC	n	n	n	n	-4.3
Cc1cc(Br)ccc1NC(=S)NCCc1ccccc1	n	n	n	n	n
CC1CC(C)(C)N(C(=O)CN2C(=O)c3ccccc3C2=O)c2ccccc21 (configuration not stated)	n	n	n	-6.2	n
CCCC(C(=O)Nc1cccc(S(=O)(=O)N2CCCC2)c1)c1ccccc1 (configuration not stated)	n	-7.38	n	n	n
COc1ccc(S(=O)(=O)N2CC(O)CC2C(=O)OCc2nc3sc(C)c(C)c3c(=O)[nH]2)cc1 (configuration not stated)	n	n	n	n	n
Cc1ccc(C(=O)NCCN2C3=NC[C@@H](Cc4ccccc4)N3C[C@H]2Cc2ccc(O)cc2)cc1Br	n	n	n	n	-6.8
Cc1c(C(=O)N2CCN(c3ccccc3)CC2)oc2c(Cl)cccc12	x	x	-9.9	n	x
Cc1ccc(S(=O)(=O)NCCSc2nnnn2-c2ccccc2)cc1	n	n	n	n	-7.08
CSc1ccc(-c2nc(CSCC(=O)NC3CC3)c(C)o2)cc1	n	n	n	n	n
OC1(c2ccc(Cl)cc2)CCN(Cc2c[nH]c3ccccc23)CC1	n	n	n	n	-6.75
CC(=O)Nc1ccccc1OCC(=O)NCC(F)(F)F	n	n	n	n	n
COc1cc(C(=O)NCC(c2cccs2)N2CCOCC2)c([N+](=O)[O-])cc1OC (configuration not stated)	n	n	n	n	n
Cc1c(CN2CCC(CO)(Cc3cccc(C(F)(F)F)c3)CC2)c2ccccc2n1C	n	n	n	n	n
Cn1c2ccccc2c(=O)c2ccc(NCCc3cccs3)cc21	x	x	-9.1	n	x
CCCCCCC[C@@H](C/C=C/CCC(=O)N(C)C/C(=C/Cl)C/C(=C\C(=O)N1CC(OC)=CC1=O)OC)OC	x	x	-8.8	x	x
COc1ccccc1Nc1nc(N)nc(CN2CCC(Cc3ccccc3)CC2)n1	n	n	n	n	n
SMILES	TMEM16A inh	KCNK9 inh	KCNK3 block	ANO1 activ	Kir21 inh
CCOC(=O)c1ccccc1NC(=O)COC(=O)C1CCCC1	n	n	n	n	n
CC(C)Cn1c(O)c(N=NC(=O)c2cccc(S(=O)(=O)N3CCCCC3)c2)c2ccccc21	n	-7.9	n	n	n
O=C(C1CCCN(S(=O)(=O)c2ccc(Br)cc2)C1)N1CCN(Cc2ccccc2)CC1 (configuration not stated)	n	n	n	n	n
COC(=O)c1sc(S(=O)(=O)N2CCCCC2C)c(C(=O)OC)c1C (configuration not stated)	x	x	n	n	x
O=c1[nH]c(SCc2ccccc2)nc2[nH]ncc12	n	n	n	n	n
C=CCC(O)(CC=C)CNC(=O)c1ccc(OC)c(OC2CCN(C(C)=O)CC2)c1	n	n	n	n	n
Cc1cc(OCC(O)CNC(C)c2ccccc2)ccc1C(C)C (configuration not stated)	n	n	n	n	-10.1
CC1CCc2c(C(=O)OCC(=O)Nc3cccc(S(=O)(=O)N4CCCCCC4)c3)csc2C1 (configuration not stated)	n	n	n	n	n
